Most compounds without a hit are left out; they make up all but 4.3% or so of the library.
ADAM10 inh: human ADAM10 inhibitors, primary screen, biochemical, QFRET, HTS; inhibition, % at 7 µM; Disintegrin and metalloproteinase domain-containing protein 10 (Homo sapiens), O14672; hit rate 0.62% among 370,000; AID 720582, 2013; recombinant ADAM10, EDANS/DABCYL FRET peptide cleavage, 3 h;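 active means inhibition above a per-campaign cutoff equal to the mean of compounds falling between control-based bounds plus 3 SD, cut at about 20% in these data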;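 further: 0% = DMSO wells while the 100% control is not disclosed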
FAS-TE inh: FAS thioesterase domain inhibitors, primary screen, biochemical, fluorescence intensity, uHTS. Fatty acid synthase (Homo sapiens), P49327. recombinant FAS-TE, OMFH fluorogenic substrate, fluorescence endpoint. inhibition, % at 15 µM. hit rate 0.67% among 360,000. AID 602261, 2012;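 active means compounds whose normalised, plate-corrected inhibition of enzyme fluorescence in the single-dose primary screen is 50% or more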;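 further: 0% = DMSO with enzyme and 100% = substrate without enzyme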
ADAM17 inh: ADAM17 inhibitors, primary screen, biochemical, QFRET; Disintegrin and metalloproteinase domain-containing protein 17 (Homo sapiens), P78536; recombinant ADAM17, EDANS/DABCYL FRET peptide cleavage; inhibition, % at 6.95 µM; hit rate 0.83% among 370,000; AID 720648, 2013;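 active means inhibition above the mean of compounds lying between control limits plus 3 SD, set per campaign, cut at about 8.5% in these data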;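 further: 0% = DMSO-only wells as the low control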
NR3A LBD binder: binders of NR3A ligand-binding domain, primary screen, biophysical, differential scanning fluorimetry, uHTS | NR3A LBD differential scanning fluorimetry, Tm shift; 0% = protein alone, 100% = glycine-bound protein | Tm shift relative to glycine control, % at 25 µM | hit rate 2.5% among 340,000;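 active means melting temperature shift of at least 10% of the positive control shift, at one fixed dose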
HGIII-sPLA2 inh: human group III sPLA2 inhibitors, primary screen, biochemical, QFRET, BODIPY PC-A2 liposome substrate. QFRET BODIPY PC-A2 liposome hydrolysis, fluorescence. Group 3 secretory phospholipase A2 (Homo sapiens), Q9NZ20. hit rate 0.56% among 370,000. AID 743126, 2013. inhibition, % at 12.2 µM;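 active means inhibition above mean plus 3 SD of compounds lying within the high and low control bounds, cut at about 19% in these data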;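 further: 0% = median of test compound wells and 100% = no enzyme DMSO wells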
* hit, by the source's call; i = inactive; . = no result shown.

SMILES	ADAM10 inh	FAS-TE inh	ADAM17 inh	NR3A LBD binder	HGIII-sPLA2 inh
COCc1cc(N2CCNC[C@H]2C)ccc1N1CCS(=O)(=O)CC1	-5	.	-3	.	6
O=C(COc1ncnc2ccccc12)Nc1cccc([N+](=O)[O-])c1	5	20	0	0	-6
Clc1cccc(Cl)c1/C=C/c1nc2ccccc2[nH]1	.	15	.	3	.
O=C(Nc1ccc(-c2nc3ccccc3o2)cc1)c1ccc(N2C(=O)C3C4C=CC(C4)C3C2=O)cc1 (configuration not stated)	-92	-5	-36	18*	-8
CC[C@@H]1C(c2cccc(Cl)c2)=NN(c2ccc(Br)cc2)[C@H]1C(=O)N1CCOC1=O	.	42	.	4	.
COc1ccc(Cl)cc1C(=O)Nn1c(-c2cccs2)nc2ccccc2c1=O	8	22	-1	-2	8
O=C(NCc1ccco1)O[C@H]1CC[C@@]23CCCN2C(=O)CCC[C@H]3C1	-8	.	-5	.	9
Cc1cccc(C(=O)Nc2nc(C)c(C(=O)Nc3ccc4c(c3)CCC4)s2)c1	11	26	1	28*	-10
COc1cc(OC)cc(C(=O)Nc2ccc(-c3nc4ccccc4o3)cc2)c1	-42	20	-10	20*	-6
S=C(NCc1ccc(Cl)cc1)OC1CCC12CCC(c1ccccc1)CC2 (configuration not stated)	-12	.	-2	.	4
Clc1ccc2c(c1)nc1n2CCCC1	6	-4	1	15*	-20
O=C(N/N=C\c1ccc(-c2ccc([N+](=O)[O-])cc2)o1)C1COc2ccccc2O1 (configuration not stated)	-1	5	2	25*	-1
Cc1ccc(NC(=O)c2ccc(N/N=C/c3cccc(O)c3)c([N+](=O)[O-])c2)cc1	1	0	-3	256*	5
CC(C)c1cc(C(=O)N(C2CCCCC2)C2CCCCC2)no1	-9	.	-5	.	3
O=C(Nc1ccc2nn(-c3ccccc3)nc2c1)c1ccc2c(c1)OCCO2	-139	15	-52	21*	3
O=C(/C(=N/N=C/c1ccc(O)c(O)c1O)c1ccccc1)c1ccccc1	17	22	8	18*	13
O=C1N(c2ccccc2)C2CS(=O)(=O)CC2N1c1ccc(Cl)c(Cl)c1 (configuration not stated)	1	18	-1	30*	4
N#CCC(=O)Nc1ccc(C(=O)OC(C(=O)Nc2cc(C(F)(F)F)ccc2Cl)c2ccccc2)cc1 (configuration not stated)	15	35	6	29*	-56
COc1ccc(NC(=O)COc2ccc(C)cc2)c([N+](=O)[O-])c1	-4	.	2	13*	-2
O=C1/C(=C/c2ccc([N+](=O)[O-])cc2)Oc2cc(O)ccc21	5	22	3	4	-10
O=C(CN1C(=O)S/C(=C\C=C\c2ccccc2)C1=O)Nc1cccc(O)c1	14	12	7	27*	-24
O=C1C=C(c2ccc3[nH]ccc3c2)C[C@@H](c2ccc(F)cc2)C1	16	19	3	21*	-31
Brc1ccc(CSc2nnc(SCc3ccccc3)s2)cc1	-7	.	-1	.	7
CSc1nc2ccc(NC(=O)c3nn(C(C)C)c(=O)c4ccccc34)cc2s1	-1	29	1	-6	-4
Nc1ccccc1C#Cc1ccc2[nH]ccc2c1	-56	8	-17	19*	8
SMILES	ADAM10 inh	FAS-TE inh	ADAM17 inh	NR3A LBD binder	HGIII-sPLA2 inh
COc1cc(OC)cc(C(=O)Nc2nnc(NC(=S)Nc3ccccc3)s2)c1	.	9	.	26*	.
CCOc1ccc(CN2CCNC(=O)C2CC(=O)NCCN2CCOC2=O)cc1 (configuration not stated)	-13	2	-7	16*	0
COc1ccc(C(N)=S)cc1	0	-9	-1	29*	17
Cn1c(=O)cc(OCC(=O)N2CCN(c3ccccc3Cl)CC2)c2ccccc21	-2	.	-4	.	4
O=C(CSc1nc2ccccc2c(=O)n1-c1ccc(F)cc1)Nc1ccc(N2CCOCC2)cc1	2	-1	-3	-4	3
Cc1cc(Nc2ccccc2)nn1C(=O)c1ccc(Cl)cc1	1	22	-5	0	-1
CC(C)=CCC[C@](C)(O)C1CC[C@]2(C)C1[C@H](O)CC1[C@@]3(C)CC[C@H](O[C@@H]4O[C@H](CO)[C@@H](O)[C@H](O)[C@H]4O[C@@H]4O[C@H](CO)[C@@H](O)[C@H](O)[C@H]4O)C(C)(C)C3CC[C@]12C (some centres not stated)	-7	-6	-1	0	-8
O=C(CSc1nc2ccccc2n1S(=O)(=O)c1ccccc1)N1CCCCC1	0	-3	-3	14*	-3
O=C(OCCCCSc1nnc(-c2cccc3ccccc23)o1)c1ccc(F)cc1	-68	.	-12	.	-17
Cc1ccc(Cn2nc(C)c(NC(=O)CCCn3nc(C)c([N+](=O)[O-])c3C)c2C)cc1	3	11	-2	2	-6
CC[C@@H]1C(c2ccc(F)cc2)=NN(c2ccc(Br)cc2)[C@H]1C(=O)N1CCOC1=O	-220	34	-58	19*	-10
O=C(Nc1ccc(OCC(F)(F)C(F)F)c(C(F)(F)F)c1)c1ccccc1O	-15	9	-2	33*	-33
Cc1ccccc1OCC(=O)OCC(=O)c1ccc(OCc2ccccc2)cc1	1	19	1	25*	-12
COc1ccc(OC)c(NC(=O)Nc2ccc3[nH]ccc3c2)c1	4	-5	-3	11*	-10
O=[N+]([O-])c1ccccc1S(=O)(=O)N1CCC(c2cn3ccccc3n2)CC1	-11	.	-2	.	12
O=c1cc(-c2ccc(O)cc2)oc2c(-c3c(O)cc(O)c4c(=O)cc(-c5ccc(O)cc5)oc34)c(O)cc(O)c12	-1	20	2	21*	4
O=S(=O)(c1ccc(C(F)(F)F)cc1)N1CCCc2nc(-c3ccccc3)ccc21	-3	.	0	.	4
CC(C)=CCCC1(C)C=Cc2c(c(C)cc3c2[nH]c2cc(O)ccc23)O1 (configuration not stated)	-15	33	-2	19*	-5
C[C@@H]1CN([C@@H](C)CO)C(=O)Cc2cc(NC(=O)Nc3ccc(F)cc3)ccc2O[C@@H]1CN(C)Cc1ccc(Cl)c(Cl)c1	34*	21	13*	18*	-24
CC(=O)N1CCc2cc(Br)c(S(=O)(=O)NCc3ccc(Cl)cc3)cc21	-8	.	-4	.	2
COc1ccccc1CNC(=O)NCCCN1CCN(c2ccc(F)cc2)CC1	-12	.	1	.	8
Cc1ccc(-c2nnc(SCC(=O)N/N=C/c3c(C)nn(-c4ccccc4)c3C)n2-c2ccccc2)cc1	-2	33	-1	5	-2
O=C(OCc1cn(Cc2cc(F)cc(F)c2)nn1)N1CCOCC1	-5	.	-3	.	9

Bioassay records as filed in PubChem.
